PNC assembly inh: blocks assembly of the perinucleolar compartment; activity change (PNC), negative = inhibition, % at 10 µM; 140,000 tested, 3.1% active; PC3M PTB-GFP, PNC prevalence imaging, 16 h; stronger effect = lower value;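 active = readout at or below -70, meaning at least 70% loss of cells showing the perinucleolar compartment, a nuclear body marking cancer cells; inconclusive = readout between -30 and a set limit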
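PC3M cells stably expressing PTB-GFP, 750–1000 cells/well, treated 16 h at 37 °C with compound (23 nl of library stock), in duplicate. After paraformaldehyde fixation and Hoechst stain, imaged at 20x; PNC prevalence scored by image analysis.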
ALDH1A1 inh: inhibitors of human aldehyde dehydrogenase 1A1; Purified ALDH1A1, NADH fluorescence, propionaldehyde substrate; Potency, µM (series often up to 75.3 µM), hits mostly inhibitors; 220,000 tested, 7.3% active
Target sequence (P00352 whole entry, looked up): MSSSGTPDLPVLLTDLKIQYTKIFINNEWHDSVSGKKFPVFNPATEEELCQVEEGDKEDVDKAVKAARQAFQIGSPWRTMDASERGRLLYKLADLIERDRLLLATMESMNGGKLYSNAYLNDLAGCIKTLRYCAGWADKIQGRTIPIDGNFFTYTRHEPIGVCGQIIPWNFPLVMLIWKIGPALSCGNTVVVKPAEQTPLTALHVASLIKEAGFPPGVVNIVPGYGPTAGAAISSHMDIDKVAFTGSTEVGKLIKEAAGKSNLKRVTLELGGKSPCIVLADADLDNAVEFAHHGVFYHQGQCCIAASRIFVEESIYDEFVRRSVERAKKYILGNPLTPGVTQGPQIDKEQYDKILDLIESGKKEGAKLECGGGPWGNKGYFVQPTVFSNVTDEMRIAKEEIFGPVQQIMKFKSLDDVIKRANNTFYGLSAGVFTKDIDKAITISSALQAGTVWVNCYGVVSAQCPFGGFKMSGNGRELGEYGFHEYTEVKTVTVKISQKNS
HPGD block: HPGD (human) dehydrogenase inhibition; Potency, µM, usual class: inhibitors; P15428; 150,000 tested, 4.3% active; purified HPGD, NADH fluorescence kinetic, PGE2 substrate
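20 nM HPGD preincubated 15 min at room temperature with compound in 50 mM Tris-HCl pH 8, 0.01% Tween 20. Started with 1 mM NAD+ and 30 uM prostaglandin E2; NADH fluorescence (360/450 nm) read 5 times over 30-s intervals, last minus first.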
A number is an active result; n = inactive; u = inconclusive; x = no result shown; [ ] = dose if it differs, or a comment. Most compounds without a hit are left out; they make up all but 11% or so of the library. Unless noted, calls come from the whole dose curve; as a rule, active = well fitted inhibition curve with a large enough effect (not every such curve was filed as active); inconclusive = small, poorly fitted or top-dose-only effect, or another doubt; inactive = no such curve, though single readings can be large or run the other way.

SMILES | PNC assembly inh | ALDH1A1 inh | HPGD block
CCCOc1ccc(N2C(=O)CC(N(C(=O)c3ccco3)c3ccc(OCCC)cc3)C2=O)cc1 (stereo not given) | n | n | n
CCCN=C(C)C1=C(O)c2ccccc2C1=O | n | u | n
NNC(=O)c1ccc(Cn2cc(Br)cn2)cc1 | -114 | 5.6µM | n
CCn1c(SCC(=O)NCc2ccco2)nc2cccnc21 | n | n | u
CC(=O)Nc1cccc(NC(=O)CSc2nnnn2C(C)C)c1 | u | 14µM | n
O=C(CCc1n[nH]c(=O)[nH]c1=O)N1CCCCC1 | n | 4.5µM | n
COc1ccc(C(=O)C(CCC(CNC(C)(C)C)C(=O)c2ccc(OC)cc2)CNC(C)(C)C)cc1 (stereo not given) | n | 8.9µM | n
O=C1c2cccc3cccc(c23)C(=O)N1Nc1ccccc1 | x | 25.1µM | x
Cc1nc2sc3c(c2c(=O)[nH]1)CCC3 | n | n | n
COc1ccc(-n2c(C)c3c(OC)cccc(=O)c3c2C)cc1 | n | n | n
CCN(CC)S(=O)(=O)c1ccc(N=Cc2c(C)c(C#N)c(=O)n(C)c2O)cc1 | n | u | n
CN1CCCC2(CCN(C(=O)c3cccc(F)c3)CC2)C1 | x | n | n
Cc1ccc(S(=O)(=O)Oc2ccc(N=Nc3ccc(-c4ccc(N=Nc5c(O)ccc6cc(S(=O)(=O)O)cc(S(=O)(=O)O)c56)c(C)c4)cc3C)cc2)cc1 | x | u | n
Cc1ccc(N(CC(=O)Nc2ccccc2-c2ccccc2)S(=O)(=O)c2ccccc2)cc1 | n | n | n
CC(C)NC(=S)NN=C1c2ccccc2-c2ccccc21 | x | n | x
O=C(Nc1cccc(S(=O)(=O)N2CCOCC2)c1)c1c2c(nc3ccccc13)CCC2 | n | n | n
O=C1C2CC=C(Cl)CC2C(=O)N1CC1OCCc2ccccc21 (stereo not given) | n | u | n
Cn1c2ccccc2c(=O)c2c(=O)n(C3CCCCC3)c(-c3cccs3)nc21 | n | n | n
CN(CC1CCCO1)S(=O)(=O)c1ccc(C(=O)NCc2ccccc2)cc1 (stereo not given) | x | n | x
CCCCCC(=O)NNC(=S)NC(C)=O | x | n | x
Cc1ccc(C(=O)COC(=O)CCC(=O)NC2CCCCC2)cc1[N+](=O)[O-] | x | n | x
O=S(=O)([O-])CCC[n+]1c(SCCCS(=O)(=O)O)sc2ccc(Cl)cc21 | n | n | u
N#Cc1c(NC(=O)CSc2ncn(-c3ccccc3)n2)sc2c1CCCC2 | u | u | n
COc1ccc(OC)c(Nc2cc(C)nc3nc(C)nn23)c1 | n | n | 2µM
Cc1noc(C)c1C(=O)N1CCC[C@@]2(CCN(Cc3nccs3)C2)C1 | x | n | n
SMILES | PNC assembly inh | ALDH1A1 inh | HPGD block
N/C(=N\OC(=O)CN1C(=O)c2ccccc2C1=O)c1ccc(Br)cc1 | x | n | x
COc1cccc(/C=N/NC(N)=S)c1OCc1ccccc1Cl | n | n | n
Clc1ccc(CO/N=C/c2cccs2)cc1 | x | n | x
Cn1cc(/C=N/NC(=O)c2cccc([N+](=O)[O-])c2)c2ccccc21 | n | n | n
CCCCCN1N=C(C)CC1=O | x | 0.631µM | x
CC(/C=N/NC(=O)c1cc(-c2cccnc2)nc2c1c(C)nn2-c1ccccc1)=C\c1ccccc1 | n | u | x
CCOC(=O)CNC(=O)CSc1nc2c(C)cccc2cc1CC | x | n | x
O=C(Oc1ccc(-c2ccccc2)cc1)N1CCCCC1 | n | n | n
CCCS(=O)(=O)n1nc(-c2ccccc2)cc1N | u | n | n
CC(C)CCn1c(SCCc2ccccc2)nc2c1c(=O)[nH]c(=O)n2C | n | 6.3µM | u
O=C(Nc1ccc(Cl)c(Cl)c1)c1ccc(Cn2cc(Cl)cn2)cc1 | n | n | u
CC(OC(=O)CN(C)S(=O)(=O)c1ccc(Cl)cc1)C(=O)Nc1ccc(N2CCOCC2)cc1 (stereo not given) | n | n | n
CCN1C(C)=C(C(=O)OC)C(c2ccccc2)N2C(=O)[C@](O)(C(=O)OC)C(c3ccccc3)C(C(=O)c3ccccc3)=C12 (stereo not given in full) | x | n[13.5 µM] | x
CC/C(=N\O)c1c(O)c2c(n(-c3ccccc3)c1=O)CCCC2 | n | n | n
COCCCNC(=O)CNC(=S)N(Cc1ccc(F)cc1)C1CCCCC1 | u | u | n
COc1ccc(NC(=O)C2CC2)cc1-n1cnnn1 | n | n | 14µM
Cc1noc(NC(=O)c2ccccc2C(F)(F)F)c1C#N | x | n | x
COC(=O)c1sccc1NC(=S)N1CCC(C(N)=O)CC1 | x | n | x
S=C1NCN(C2CCCCC2)CN1CCc1ccccc1 | x | n | x
COC(=O)c1ccc(NC(=O)CSC2=NCCN2)cc1 | n | n | n
CCCSc1nc2c(cnn2-c2ccc(C)c(C)c2)c(=O)[nH]1 | -95 | n | n
C[C@@H](C(=O)Nc1ccc2ccccc2c1)[C@H]1C[C@]1(C)[C@H](NC(=O)c1cccnc1)c1ccccc1 | n | 11µM | n
CC(C)C[C@@H](CC(=O)N[C@H](CC(=O)N[C@@H]1CCCC[C@H]1C(=O)N[C@H](CC(=O)N[C@@H](CCC(=O)O)CC(=O)O)Cc1ccccc1)C(C)C)NC(=O)[C@@H]1CCCC[C@H]1N | x | n | n
O=C(NCCO)c1ccccc1O | n | u | u
O=C(Cn1ncc(N2CCOCC2)c(Cl)c1=O)c1ccc(Cl)cc1 | x | n | x
SMILES | PNC assembly inh | ALDH1A1 inh | HPGD block
Cc1ccc(OCC(=O)N2CCCCC2)c(Br)c1 | n | n | 15.8µM
COC(=O)CN(c1c(C)cccc1C)S(C)(=O)=O | -86 | n | n
O=C(CSc1nnnn1Cc1ccccc1)Nc1ccc2c(c1)OCCO2 | n | 8.9µM | n
Cc1ccc2c(ccc(=S)n2C)c1 | x | n | x
COc1ccccc1NS(=O)(=O)c1cc(NC(=O)CCC2CCCC2)ccc1N1CCOCC1 | x | 16µM | x
Clc1cccc(Oc2ncccn2)c1 | -83 | n | n
COc1ccc(CC(NC(C)=O)C(=O)NC2CCN(c3nnnn3-c3ccccc3)CC2)cc1 (stereo not given) | n | 2.5µM | n
Cc1onc(-c2ccccc2)c1C(=O)NCC(O)c1ccccc1 (stereo not given) | x | n | x
CN(C)S(=O)(=O)c1nc(Cl)c2[nH]cnc2n1 | x | n[13.5 µM] | n
CCOC(=O)c1sc(=S)n(-c2ccccc2)c1N(C(C)=O)C(C)=O | x | n | x
NNC(=O)c1ccc(CSc2nc3ccccc3[nH]2)cc1 | x | 10µM | x
CCCCN(CC)CCCNC(=O)CC1Oc2ccccc2NC1=O (stereo not given) | -109 | n | n
COc1ccccc1NS(=O)(=O)c1cc(NC(=O)CC(C)(C)C)ccc1N1CCOCC1 | x | n | x
CC(C)Cc1nc(SCc2cccnc2)c2c(=O)n(C)c(=O)n(C)c2n1 | x | 7.1µM | x
O=C(CSc1nnc(-c2cccs2)o1)Nc1cccc(S(=O)(=O)N2CCCCC2)c1 | n | n | n
CCN(CC)C1=CC2=CC(=C(C#N)C#N)CCC2CC1 (stereo not given) | -134 | 2.2µM | n
CCC(Sc1nc(C)cc(=O)[nH]1)C(=O)Nc1sc2c(c1C#N)CCCC2 (stereo not given) | n | u | n
COc1cc(/C=C2/SC(N)=NC2=O)ccc1Oc1ccc([N+](=O)[O-])cc1[N+](=O)[O-] | n | n | n
O=C(CNC(=O)c1ccccc1)OC(C(=O)c1ccccc1)c1ccccc1 (stereo not given) | u | n | n
CC(C)=CCC/C(C)=C/CO/N=C1/C[C@@H](O)[C@@H](O)[C@@H]2[C@@H]3C(=O)N(C4CCCCC4)C(=O)[C@H]3CC[C@H]12 | x | n[13.5 µM] | x
COC(=O)c1cc(S(=O)(=O)Nc2cc(S(=O)(=O)N(C)C)ccc2C)oc1C | x | n | x
COc1ccc2nc(C)cc(SCC(=O)N/N=C/c3ccccc3)c2c1 | n | n | n
O=C(CSc1ccc2c(c1)OCCO2)NCc1ccccc1 | x | n | x
Cc1cccc(C)c1OCc1n[nH]c(=S)o1 | n | 8.9µM | n
CCCC(=O)c1ccc(N2CCN(S(=O)(=O)c3ccccc3)CC2)c(F)c1 | n | n | n
CCc1nc(Nc2ccc3c(c2)OCCO3)c2oc3ccccc3c2n1 | n | 25µM | n

High-throughput results (PubChem)
